High-throughput results from PubChem.
14-3-3g Raf = modulators of 14-3-3 gamma protein binding, primary screen, biochemical, fluorescence polarization; FP, 14-3-3gamma / TMR-pS259-Raf peptide binding; inhibition, % at 40 µM; hit rate 0.19% among 160,000; in the data active = inhibition above about 30%
Target sequence (P61981 whole entry, looked up): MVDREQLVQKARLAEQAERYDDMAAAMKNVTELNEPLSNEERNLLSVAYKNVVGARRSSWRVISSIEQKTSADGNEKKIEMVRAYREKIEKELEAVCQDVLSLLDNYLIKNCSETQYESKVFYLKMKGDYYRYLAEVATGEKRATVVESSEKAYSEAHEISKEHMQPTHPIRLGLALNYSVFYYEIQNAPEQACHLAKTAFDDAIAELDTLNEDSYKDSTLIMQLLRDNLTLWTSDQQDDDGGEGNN
A number is an active result; – = inactive; + = active, no number; ! = repeats disagree. This excerpt belongs to a sample that is enriched for hits.

SMILES	14-3-3g Raf
COc1ccc(CN2CCCC(C(=O)N3CCCCC3)C2)c(OC)c1 (centres undefined)	–
COc1ccccc1-c1coc2c(CN3CCOCC3)c(O)ccc2c1=O	30
CSc1nnc2c(n1)OC(c1ccc(N(C)C)cc1)Nc1ccccc1-2 (centres undefined)	–
CCc1ccc(C2=CC(c3cccc(C)c3)n3nnnc3N2)cc1 (centres undefined)	–
Cc1ccc(N2CCN(CC(O)COC3CCCCC3)CC2)cc1 (centres undefined)	–
Cc1ccc(C)c(Nc2cc(C(=O)NCc3ccccn3)c3ccccc3n2)c1	–
Cc1ccc(-c2c(C(=O)Nc3ccc(N(C)C)cc3)oc(=O)c3ccccc23)cc1	39
CC1(C)CC(=O)C2=C(C1)N(Cc1ccccc1)C1=C(C(=O)CC(C)(C)C1)C2c1ccc(O)cc1	–
COc1ccc(/C=N/n2c(N)nc3ccccc32)cc1OC	–
CCCCCNC(=O)C(C)NS(=O)(=O)c1ccc(OC)cc1 (centres undefined)	–
CCn1cc(C(=O)NCc2ccccn2)c(=O)c2cc(S(=O)(=O)N3CCCCC3)ccc21	119.2
O=C(NCc1ccccc1)c1cc(-n2cnnc2)ccc1Cl	–
Cn1cc(Cl)c(-c2n[nH]c(=S)n2Cc2ccco2)n1	–
CSc1ccc(-c2nc3ncccn3c2Nc2ccccc2C)cc1	–
Cc1cccc(N/C(N)=N/c2nc(C)c(C)c(=O)[nH]2)c1	–
Cc1ccc(C(=O)/C=C\Nc2ccc(C(=O)O)cc2)cc1	–
O=S(=O)(/N=C(\NS(=O)(=O)c1ccc(Cl)cc1)c1ccccc1)c1ccc2ccccc2c1	–
CC(C)CCNC(=O)C1CCN(S(=O)(=O)N2CCC(C)CC2)CC1	–
O=C(NCc1ccco1)c1cc2c(=O)n3ccccc3nc2s1	–
N#Cc1c(N=Cc2ccc([N+](=O)[O-])cc2)sc2c1CCC2	135.5
O=C(NCc1cccs1)c1cc(S(=O)(=O)N2CCOCC2)ccc1F	–
CC1CCc2c(oc3c2cc(NS(=O)(=O)c2ccccc2)c2ccccc23)C1 (centres undefined)	–
COc1ccc(C2C=C(c3ccc(Br)s3)Nc3ncnn32)c(OC)c1 (centres undefined)	–
COc1ccc(N2CCN(CCNC(=O)c3cccn4c(=O)c5cc6ccccc6cc5nc34)CC2)cc1	178.9
Oc1ccc(N=Cc2ccc(OCc3ccccc3)cc2)cc1	35.1
SMILES	14-3-3g Raf
O=c1ccc([N+](=O)[O-])ccc1Nc1ccccn1	–
Nc1cc(=O)[nH]c(SCC(=O)c2ccc(O)cc2O)n1	–
Cc1ccc(-c2noc(CN(C(=O)C34CC5CC(CC(C5)C3)C4)C(C)C)n2)cc1	–
CC1(C)CC(=O)C=C(Nc2cccc(O)c2)C1	–
O=C(NC1CC1)c1ccc(CS(=O)(=O)c2ccccc2)o1	–
O=C1c2ccccc2C(=O)c2c1ccc1c(=O)o[nH]c21	73.0
CCn1cc(C(=O)NC2CCCCC2)c(=O)c2cc(S(=O)(=O)N3CCCCCC3)ccc21	–
CC1=C(C(=O)OCCOc2ccccc2)C(c2cccc([N+](=O)[O-])c2)NC(=O)N1 (centres undefined)	34
CSc1ccccc1N=Cc1nc(-c2ccccc2)oc1O	–
CCOc1ccc(N=Cc2c(O)c(C(=O)Nc3ccccc3)cc3ccccc23)cc1	71
COc1cc(CNc2nccs2)cc(Br)c1OCc1ccc(F)cc1	–
CCc1ccccc1NC(=O)c1cc(S(=O)(=O)N2CC(C)CC(C)C2)ccc1F (centres undefined)	–
CCOC(=O)SC1=N/C(=C\c2ccc(N(C)C)cc2)C(=O)S1	–
CCCNC(=O)Cn1cnc2sc(C(=O)NCCN(CC)CC)c(C)c2c1=O	–
CC(C)(C)C(=O)Nc1ccc2oc3ccc(NC(=O)C(C)(C)C)cc3c(=O)c2c1	–
CCN1C(=O)c2cccc3c(S(=O)(=O)N4CCCc5ccccc54)ccc1c23	32.5
COc1ccc(S(=O)(=O)NCCC(=O)NCc2cccs2)cc1	–
CCOC(=O)C1=C(C)NC2=C(C(=O)CC(C)(C)C2)C1c1ccccn1 (centres undefined)	–
O=[N+]([O-])c1cccc(NCc2cccs2)c1	–
N#Cc1c(N=Cc2cc([N+](=O)[O-])ccc2Cl)sc2c1CCCC2	–
Cc1nc2cc(C(=O)O)ccc2s1	–
CC1(C)CC(=O)C2=C(C1)NC1=C(C(=O)CC(C)(C)C1)C2c1ccccc1C(F)(F)F	–
Cc1cccc(C(=O)Nc2cccc(NC(=O)c3cccc(C)c3)c2)c1	44.9
O=C1c2ccccc2S(=O)(=O)N1CC(O)Cn1c2ccc(Br)cc2c2cc(Br)ccc21 (centres undefined)	–
CN(c1ccc(F)cc1)S(=O)(=O)c1ccc2[nH]cc(C(=O)NCc3ccccn3)c(=O)c2c1	+
SMILES	14-3-3g Raf
O=c1c2ccccc2n(Cc2ccc([N+](=O)[O-])cc2)c(=O)n1Cc1ccccc1	–
N#Cc1c(N=Cc2ccc(Cl)c([N+](=O)[O-])c2)sc2c1CCCC2	–
Brc1ccc(C=Nc2nc3c(s2)CCCC3)cc1	–
Cc1cccc(CCN=c2c([N+](=O)[O-])nn(-c3ccccc3)n2O)c1	–
N#CC(C#N)C(C#N)(C#N)C1CCCCC1=O (centres undefined)	142.3
Fc1ccccc1C1C=C(c2cccs2)Nc2nnnn21 (centres undefined)	–
O=C(CSc1nc2ccccc2[nH]1)Nc1ccc(OC(F)(F)F)cc1	–
COc1ccc(C2Sc3nncn3N2Cc2ccc(C#N)cc2)cc1 (centres undefined)	–
O=C(O)c1ccc2c3c(ncnc13)-c1ccccc1C2=O	39.8
COc1ccccc1C(=O)Nc1c2c(nn1-c1cc(C)cc(C)c1)CSC2	–
CCN(Cc1ccccc1)C(=O)C(NC(=O)C1CCC(C)CC1)C(C)C (centres undefined)	–
Cc1ccc(-c2nc3n(n2)C(=O)CCS3)cc1	–
C=CCC1C=CCC(CC=C)N1CCO (centres undefined)	105.5
Cc1ccc(CSc2nnc3c(n2)OC(c2ccccn2)Nc2ccccc2-3)cc1 (centres undefined)	–
O=C1c2cccc3c(NCCO)ccc(c23)C(=O)N1c1ccc(Cl)cc1	140
Clc1ccc(-c2nc3ncccn3c2Nc2ccc3c(c2)OCO3)cc1	–
Cc1cc(-c2ccccc2)c2nncn2n1	–
CC(=O)N1CCc2cc(S(=O)(=O)NCCC(=O)Nc3cccc(C)c3C)ccc21	–
CC(=O)N1c2ccc(S(=O)(=O)CCC(=O)NCc3ccc(C)cc3)cc2CC1C (centres undefined)	33.1
COc1cc(C=C2N=C(SC)SC2=O)cc(OC)c1OC	–
Cc1ccc(CSc2nnc3c(n2)OC(c2ccc(C(=O)O)cc2)Nc2ccccc2-3)cc1 (centres undefined)	–
O=C(O)c1cc(N2C(=O)c3ccc([N+](=O)[O-])c4c([N+](=O)[O-])ccc(c34)C2=O)ccc1O	–
CC(C)CCNS(=O)(=O)c1ccc2nc(-c3ccccc3)[nH]c2c1	–
O=C1c2ccccc2-c2onc3ccc(NCCCn4ccnc4)c1c23	–
CC1Cc2nc(SCC(=O)Nc3cccc(F)c3)n(Cc3ccccc3)c(=O)c2S1 (centres undefined)	–
CC(=O)N1c2ccc(S(=O)(=O)CCC(=O)NCc3ccccc3)cc2CC1C (centres undefined)	–
COC(=O)c1ccc(C(=O)Nc2nc3cc(N)c(C)cc3s2)cc1	–
O=C(c1ccco1)N1CCN(c2nc(C(F)(F)F)nc3c2nnn3Cc2ccccc2)CC1	–
